Assay outcomes as filed in PubChem.
The sample as a whole holds a higher share of hits than the screen did.
Choline anaer gr: inhibitors of anaerobic choline-dependent gram-negative bacterial growth; 55,000 compounds, 0.2% hits; calls only; AID 1963822; Gram-negative bacterium anaerobic choline minimal medium, absorbance growth; hits give low values; call rule not given here
The depositor's hits bear a star; ! = repeats disagree.

Screening Cc1ccc(NC(=O)CCCC2=NS(=O)(=O)c3ccccc3N2)cc1F returned Choline anaer gr active.
For CCCCC[C@H](O)/C=C/[C@@H]1[C@@H](C/C=C/CCCC(=O)O)[C@H](O)C[C@H]1O the results were Choline anaer gr inactive.
`COc1ccc(OCc2nc(-c3ccc(NS(=O)(=O)c4ccc(Cl)cc4)cc3)no2)cc1` gave Choline anaer gr inactive.
Screening O=c1onc2n1-c1cc(Br)ccc1OC2 returned Choline anaer gr active.
For CC/C=C\C/C=C\C/C=C\C/C=C\C/C=C\CCCC(=O)O the results were Choline anaer gr active.
Screening CCN1CCN(C(=O)[C@@H]2CCCN2C(C)=O)CC1 returned Choline anaer gr inactive.
For O=C(Nc1ccc(SCc2nnc(-c3ccccc3)o2)cc1)Nc1ccccc1Cl the results were Choline anaer gr inactive.
O=S1(=O)N=CN(c2ccc(Br)cc2)c2ncccc21 was read as Choline anaer gr inactive.
Screening CC1CCCN(c2ccc(NC(=O)C3CCC3)c(C(=O)O)c2)C1 (centres undefined) returned Choline anaer gr inactive.
O=C(Nc1ccc(N2CCC(Cc3ccccc3)CC2)cc1C(=O)O)c1ccccc1Cl was read as Choline anaer gr active.
Cc1nn(-c2ccc3nncn3n2)c2c1C(c1ccc(OCc3ccc(F)cc3)cc1)CC(=O)N2 (centres undefined) was read as Choline anaer gr inactive.
`O=c1[nH]nc(SCc2nc(-c3ccc(F)cc3)no2)n2nc(-c3ccc(F)cc3)cc12` gave Choline anaer gr inactive.
`Cc1nc2cccnc2n1-c1cc(C(=O)NCc2ccccc2F)ccc1Cl` gave Choline anaer gr inactive.
Screening O=C(CNS(=O)(=O)c1cc(-c2noc(C3CCC3)n2)cs1)Nc1ccc(Cl)cn1 returned Choline anaer gr inactive.
`COc1ccc(NS(=O)(=O)c2cc(/C=C\c3onc(C)c3NC(C)=O)ccc2C)cc1` gave Choline anaer gr inactive.
For O=C(Nc1cccc(-c2nc(-c3ccccc3)no2)c1)c1ccc(F)cc1 the results were Choline anaer gr inactive.
Screening COc1ccc(NC(=O)c2nnc(C3CCN(C(=O)Nc4ccccc4)CC3)s2)cc1 returned Choline anaer gr inactive.
`Cc1nc2c3ccccc3n3c(CCCC(=O)NCc4ccc(Cl)cc4)nnc3n2n1` gave Choline anaer gr inactive.
CCCCC[C@H](O)/C=C/[C@H]1[C@H](O)CC(=O)[C@H]1CCCCCCC(=O)O was read as Choline anaer gr inactive.
`C=CCn1c(SCC(=O)c2ccccc2)nc2sc3c(c2c1=O)CCC3` gave Choline anaer gr inactive.
`COc1ccc2c(c1)c(C1=C(c3c[nH]c4ccccc34)C(=O)NC1=O)cn2CCCN(C)C` gave Choline anaer gr inactive.
Screening CCc1ccc(OCc2nc(CCN(C)C(=O)Nc3ccc(C(=O)OC)cc3)no2)cc1 returned Choline anaer gr active.
For CCCCC/C=C\C/C=C\C/C=C\CCCCC(=O)O the results were Choline anaer gr active.
For Cc1nc(C2CCCN(Cc3ccco3)C2)n[nH]1 (centres undefined) the results were Choline anaer gr inactive.
Screening CN1CCN(S(=O)(=O)c2cc(-c3ccc(=O)[nH]n3)ccc2Cl)CC1 returned Choline anaer gr inactive.
Screening Oc1ccc(C2NCCc3c2[nH]c2ccc(Cl)cc32)cc1O (centres undefined) returned Choline anaer gr inactive.
COCC1=C(C(=O)OC(C)OC(=O)OC(C)C)N2C(=O)C(NC(=O)C(=NOC)c3csc(N)n3)C2SC1 (centres undefined) was read as Choline anaer gr inactive.
`CN1CCN(CCNC(=O)c2cc3n(n2)CCCC3)CC1` gave Choline anaer gr inactive.
Cc1nc(CN2C(=O)COc3ccc(S(=O)(=O)N4CCCCC4)cc32)no1 was read as Choline anaer gr inactive.
Screening CN1CCCC1CCOC(C)(c1ccccc1)c1ccc(Cl)cc1 (centres undefined) returned Choline anaer gr active.
Cc1sc2cc(C(=O)N3CCC(N4CCCCC4)CC3)[nH]c2c1CN1CCCCC1 was read as Choline anaer gr active.
For CCCN1CCc2nc(NC(=O)c3ccc(S(=O)(=O)N4CCc5ccccc5C4)cc3)sc2C1 the results were Choline anaer gr inactive.
For CCc1nc(OCC(=O)Nc2cc(C)cc(C)c2)c2ccccc2n1 the results were Choline anaer gr inactive.
For O=C(Nc1ccccc1C(=O)c1ccccc1)c1cnn(-c2ccccc2)c1 the results were Choline anaer gr inactive.
`CC/C=C\C/C=C\C/C=C\CCCCCCCCCCCC(=O)O` gave Choline anaer gr active.
For O=C1N(Cc2ccc(F)cc2)CCN1C1CCN(S(=O)(=O)c2cc(F)cc(F)c2)CC1 the results were Choline anaer gr inactive.
For Cc1onc(-c2c(F)cccc2Cl)c1C(=O)N[C@@H]1C(=O)N2C(C(=O)O)C(C)(C)S[C@H]12 (some centres undefined) the results were Choline anaer gr inactive.
For Cc1nnc(-c2ccc(S(=O)(=O)NC3CCCC3)s2)o1 the results were Choline anaer gr inactive.
Screening COc1ccc2[nH]c3c(c2c1)CCNC3c1cccc(O)c1 (centres undefined) returned Choline anaer gr inactive.
Cc1noc(C(=O)N2CCCCC2C)c1Cl (centres undefined) was read as Choline anaer gr inactive.
